The list is not random: actives were taken first. Their share in the collection is about 3.7%.
Nrf2 activator – qHTS of Nrf2 Activators. AREc32 ARE-luciferase reporter (MCF7-derived line), luminescence, 24 h. Potency, µM (series often up to 46.1 µM), for inactives: at the highest dose activation, usual class: activators. hit rate 0.31% among 410,000. AID 624171, 2012; further: % of control where 0% means no effect; nearly all actives have a fitted effect of over 65% in size
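AREc32 cells carrying an ARE-driven firefly luciferase, 1000 cells/well in OPTI-MEM with 5% FBS, dosed after overnight attachment and incubated 24 hr at 37 deg C. Steady-Glo luminescence read after 30 min at RT.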
Nrf2 inh – Nrf2 qHTS screen for inhibitors; A549 ARE-Fluc reporter, luciferase luminescence, 18-24 h; Potency, µM (doses to about 46 µM), without a hit: top-dose activity change, negative = inhibition, most hits filed as inhibitors; hit rate 2.1% among 360,000; AID 504444, 2011; further: on the % scale 0 is the no-effect control and ±100 the full control effect; nearly all actives have a fitted effect of over 60% in size
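Reporter: ARE-Fluc in A549. Exposure: 18-24 h, 37 °C, 5% CO2, 5% FBS OPTI-MEM. Readouts: fluorescent cytotoxicity (CellTiter-Fluor), then luminescent Nrf2 signal after BugLite.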
A549 tox – Nrf2 qHTS screen for inhibitors: counterscreen for cytotoxicity | Potency, µM (highest dose often 46 µM), for the others: top-dose activity change, negative = cytotoxicity, actives largely listed as inhibitors | A549 ARE-Fluc cells, CellTiter-Fluor viability, 18-24 h | hit rate 0.16% among 390,000 | AID 504648, 2011; further: on the % scale 0 is the no-effect control and ±100 the full control effect
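Cytotoxicity counterscreen: CellTiter-Fluor fluorescence was measured in A549 ARE_Fluc cells after 18-24 h of compound exposure in a concentration series. The subsequent BugLite luminescent read reports ARE-luciferase activity.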
ELG1 repair inh – qHTS screen for small molecules that inhibit ELG1-dependent DNA repair in human embryonic kidney (HEK293T) cells expressing luciferase-tagged ELG1; HEK293T ELG1-luciferase reporter, luminescence, 16 h; DNA damage induced by 5-fluorouridine; Potency, µM (titrated, usually from 46.1 µM), inactives show top-dose activity change, negative = inhibition, actives largely listed as inhibitors; hit rate 2.3% among 330,000; further: on the % scale 0 is the no-effect control and ±100 the full control effect; nearly all actives have a fitted effect of over 55% in size
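HEK293T cells expressing luciferase-tagged ELG1 (2,000/well) received 5-Fluorouridine plus compound or DMSO for 16 hr at 37 °C. Luciferase was read by ONE-Glo luminescence after 30 min at room temperature.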
Numbers without * were called inactive; ? = inconclusive; . = no result given; ! = a repeat was not active. The call rests on the fitted dose curve; in most records, active means well fitted curve in the direction sought with a large enough effect; inconclusive means small, poorly fitted or top-dose-only effect, or another doubt; inactive means no such curve, though single readings can be large; an effect the other way counts as inactive or inconclusive. Potency means the concentration at half of the fitted maximal effect.

SMILES | Nrf2 activator | Nrf2 inh | A549 tox | ELG1 repair inh
COC(=O)c1c(-c2ccccc2)c(-c2ccccc2)nn(C)c1=O | 2% | -22% | -2% | -4%
O=C(OCC(=O)N1CCN(C(=O)c2ccco2)CC1)c1cc(-c2cccc(Br)c2)nc2ccccc12 | 3% | ? | -3% | 16µM*
CCCn1c(CN2CCN(c3cccc(Cl)c3)CC2)nc2c1c(=O)n(C)c(=O)n2C | 0% | 18µM* | -26% | ?
Nc1ncnc2c1C(c1ccccc1)c1c(ccc3ccccc13)O2 (stereo not given) | -2% | 18µM*! | ? | -29%
c1ccc(C(c2ccccc2)N2CCN(c3nc4ccccc4n4cnnc34)CC2)cc1 | 0% | 18µM* | -17% | ?
CCCCN(C(=O)c1ccc(-c2ccc([N+](=O)[O-])cc2)o1)c1c(N)n(CC(C)C)c(=O)[nH]c1=O | 3% | -16% | 3% | -2%
CCC(=NNC(=O)c1ccc2c(c1)nc(C)n2CC)c1cc(F)ccc1O | 0% | 6.5µM* | -7% | ?
COc1ccc(-c2nc3ccc(C)cn3c2Cc2ccccc2)cc1OC | 7% | . | . | .
O=C(/C=C/c1ccco1)NCC(=O)N/N=C/c1ccccc1[N+](=O)[O-] | 11µM* | 1% | ? | 25%
COCCNC(=O)c1cccc(Nc2nc(-c3ccccc3)c3cc(Cl)ccc3n2)c1 | 2% | 15µM* | ? | 21µM*
O=C(Nc1ccccc1)c1ccc(S(=O)(=O)NCc2cccnc2)cc1 | 0% | 13µM* | 0% | ?
O=C1C(=O)c2ccccc2C([O-])=C1[n+]1ccccc1 | 3% | ? | -8% | 18µM*
COc1ccc(-c2noc(CCCC(=O)NCCc3ccccc3)n2)cc1OC | -1% | 23µM* | -3% | 1%
O=C1C(=C(O)c2ccccc2)C(=O)c2ccccc21 | 5% | -5% | -20% | ?
COc1ccc(-c2noc(CCCC(=O)NC3CCCCC3)n2)cc1 | -1% | 21µM* | -20% | -1%
O=C1CCc2cc(S(=O)(=O)Nc3ccc(Cl)c(Cl)c3)ccc2N1 | . | 3% | ? | .
Cc1ccc(S(=O)(=O)N2[C@@H](c3ccc(C(C)(C)C)cc3)C(C(=O)O)=CC[C@H]2c2ccc(C(C)C)cc2)cc1 | 3% | 2.9µM* | ? | 16µM*
CCC(=O)N1CCc2cc(CNC(=O)c3cccc(N(C)C)c3)ccc21 | 0% | . | 4% | .
COc1ccc(S(=O)(=O)NC(=O)C2(C)CCN2C(=O)C2CCCCC2)cc1OC (stereo not given) | -1% | . | . | .
O=C(OCc1cn([C@H]2CN(CC3CCCCC3)[C@@H](c3ccccc3)C[C@@H]2O)nn1)c1ccccc1 | 0% | . | . | .
COC(=O)c1c(C)oc2ccc(N(C(C)=O)S(=O)(=O)c3ccccc3)cc12 | 4% | ? | ? | -22%
COc1ccccc1-c1cc(C(=O)N/N=C/c2ccoc2)c2ccccc2n1 | 0% | -6% | -1% | ?
O=C(CCN1C(=O)C2CCCCC2C1=O)Nc1ccc(F)c(F)c1F (stereo not given) | 0% | -1% | -5% | ?
CCc1nnc(NS(=O)(=O)c2ccc(Nc3ccc([N+](=O)[O-])c4nonc34)cc2)s1 | 2% | -27% | 23µM* | 5%
COC(=O)CN1C(=O)[C@@H]2[C@H](C1=O)[C@@H]1CC(C(=O)OC)=C[C@@H](C(=O)OC)C3C1=C(C(=O)[C@]3(C)NC(=O)c1ccccc1)[C@@H]2C (stereo not given in full) | . | 3% | 0% | .
SMILES | Nrf2 activator | Nrf2 inh | A549 tox | ELG1 repair inh
O=C(CN1CC(=O)Oc2ccccc21)OCC(=O)c1ccc(Br)cc1 | 13µM* | -23% | ? | .
Cc1cc([N+](=O)[O-])ccc1NCc1ccccc1 | 4% | 18µM* | ? | 2%
COc1ccc(CCNc2ncnc3c2c(-c2ccccc2)cn3-c2ccc(F)cc2)cc1OC | 0% | . | -17% | .
CCOC(=O)c1c(C)[nH]c(C(=O)NNC(=O)c2ccccc2)c1C | -2% | . | 4% | ?
O=C(Nc1cc(Br)ccc1O)c1cc(-c2ccccc2)on1 | 10% | 3% | 5% | 0%
COc1ccc(C(=O)N/N=C/c2ccc(OC)c(COc3ccc(F)cc3)c2)cc1 | 4% | -9% | 3% | 15µM*
Cc1ccc(S(=O)(=O)n2nccc2-c2c(-c3ccccc3)noc2C)cc1 | 0% | 18µM* | -2% | ?
Cc1ccc2nc(/C(C#N)=C\c3ccc(Oc4ccc([N+](=O)[O-])cn4)cc3)[nH]c2c1 | 7% | 7% | -1% | 5.2µM*
Cc1noc2ncnc(N3CCCCC3)c12 | 0% | -8% | -1% | -17%
COC(=O)c1[nH]c2cc(C)ccc2c1NC(=O)CN1CCc2cc(OC)c(OC)cc2C1 | 6% | ? | -22% | 15µM*
CN(C)N1C(N)=C(C#N)C(c2ccc3c(c2)OCO3)C2=C1CC(C)(C)CC2=O (stereo not given) | 0% | -10% | -5% | 12%
COc1ccc(C=NNC(=S)Nc2ccc(F)cc2)cc1OC | 0% | ? | -16% | .
COc1ccc(-c2noc(N3CCN(c4ccc(Cl)cc4)CC3)n2)cc1OC | 0% | ? | 1% | .
COc1ccc(OC)c(NC(=O)C(=O)c2cn(CC(=O)N3CCCC3)c3ccccc23)c1 | 0% | ? | -14% | 12µM*
CC1(C(=O)NS(=O)(=O)c2ccc(F)cc2F)CCN1C(=O)C1(c2ccc(Cl)cc2)CC1 (stereo not given) | 0% | . | . | .
O=C(N/N=C/c1ccccc1Br)c1ccc(CSc2cccc3cccnc23)cc1 | 0% | ? | -13% | 21µM*
COc1ccc(C(=O)NCc2cccc(Cl)c2)cc1S(=O)(=O)N1CCOCC1 | 0% | -28% | 7% | -1%
CCOc1ccccc1CNC(=O)c1cc2c(=O)n(Cc3cccnc3)ccc2nc1C | 4% | -23% | 3% | .
Cc1cc(C)n(-c2nc(Nc3ccccc3C(F)(F)F)nc(-n3nc(C)cc3C)n2)n1 | -4% | . | ? | 13µM*
Cc1ccc(C)c(N2CCN(C(=O)c3cc4sccc4n3C)CC2)c1 | 0% | . | -7% | ?
CCCC(=O)N1CCN(c2ccc(NC(=O)c3cccs3)cc2Cl)CC1 | 0% | -15% | 3% | 7.3µM*
COc1cccc(NC(=O)C2CC(=O)N(c3ccc(Br)cc3)C2)c1 (stereo not given) | -1% | 4% | 2% | .
CCNC(=S)N1CCN(c2ccccn2)CC1 | 0% | -1% | 4% | 13%
